Bioassay records: PubChem BioAssay, National Center for Advancing Translational Sciences (NCATS)
NS1 inh = influenza NS1 inhibition; Potency, µM (doses to about 46.1 µM); 270,000 tested, 0.4% active; calls by dose curve; note: actives are rising curves; nearly all actives have a fitted effect of over 50% in size
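Recovery from NS1-induced slow growth read by OD600 in budding yeast switched to galactose assay medium (pH 6.0, -URA) at 1:100 dilution. Compound 23 nl per well; the matching strain lacking NS1 serves as control.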
Sm TGR inh = blocks Schistosoma mansoni thioredoxin glutathione reductase. Q962Y6. purified TGR, DTNB reduction, TNB absorbance 405 nm. Potency, µM (doses to about 114 µM), actives largely listed as inhibitors. 360,000 tested, 3% active. AID 485364; note: nearly all actives have a fitted effect of over 60% in size
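TGR 20 nM + NADPH 100 uM (dispensed conc.), cpd preinc 15 min RT; start with NADPH (500 uM addition) then DTNB (15 mM addition). Kinetic TNB absorbance, 405 nm filter. Four-parameter Hill fit across titration.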
Pf growth 96h = P. falciparum growth inhibition at 96 hours; P. falciparum luciferase reporter growth, 96 h; Potency, µM (top dose mostly 28.7 µM), hits mostly inhibitors; 320,000 tested, 6.9% active
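Cell-based qHTS: luciferase-tagged P. falciparum in erythrocytes (2% hematocrit, 0.05% parasitemia final) incubated with compounds for 96 hours, 37 C, 5% CO2; luciferase detection reagent then added and luminescence measured.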
Pf growth 48h = P. falciparum growth inhibition at 48 hours (one generation); AID 504832; 310,000 tested, 5.9% active; P. falciparum luciferase growth in erythrocytes, 48 h; Potency, µM (doses to about 28.7 µM), hits mostly inhibitors
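Here the parasites carry a stable luciferase gene and grow inside erythrocytes in Albumax-based RPMI medium with compound for one erythrocytic cycle. Activity is scored as loss of luminescent signal.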
Cycloheximide cs = counter-screen for Shiga toxin inhibitors: cycloheximide protein synthesis inhibition | max response, % | 300,000 tested, 12% active | cell reporter, cycloheximide protein synthesis inhibition counterscreen; in the data active = max response mostly above about 13%, no sharp cut-off; inactive = mostly below about 14%; note: read at 38.3 µM for the half of the compounds with a filed dose
Shiga inhibitor = Shiga toxin inhibition; Vero cells, Shiga toxin protein synthesis inhibition reporter; inhibition, % at 38.7 µM; 290,000 tested, 9.2% active; AID 2315; in the data active = inhibition mostly above about 28%, no sharp cut-off; inactive = mostly below about 43%
A number is an active result; . = inactive; ? = inconclusive; / = not tested or not shown; + = active, no number; [ ] = another dose, or the depositor's remark. A selection: hits, their analogues and other compounds. The true share with any hit is near 21%. Unless noted, calls come from the whole dose curve; as a rule, active = well fitted curve in the direction sought with a large enough effect; inconclusive = small, poorly fitted or top-dose-only effect, or another doubt; inactive = no such curve, though single readings can be large; an effect the other way counts as inactive or inconclusive.

SMILES	NS1 inh	Sm TGR inh	Pf growth 96h	Pf growth 48h	Cycloheximide cs	Shiga inhibitor
COc1ccc(CCNC(=O)c2cc(-c3ccccc3O)n[nH]2)cc1OC	.	.	.[5.75 µM]	13.1µM	.	.
CC(=O)N1[C@H](Cc2ccccc2)C=C[C@]1(C)C(=O)NCCc1c[nH]c2ccccc12	.	.	?	.	.	.
CC(=O)Nc1ccc(NC(=O)c2c(C)noc2C)cc1	.	.	?	4.7µM	.	.
CCN1C(=NCCCOC(C)C)N[C@@H](CCc2ccccc2)[C@H](C(=O)NCCCOC(C)C)[C@H]1C	.	.	4.7µM	4.7µM	.	.
O=C(/C=C/c1ccccc1)NCc1ccc2c(c1)OCO2	.	.	.	.	22	.
O=C(Cc1ccc(Br)cc1)Nc1ccc(S(=O)(=O)Nc2ncccn2)cc1	.	.	.	.	.	.
CCOC(=O)C1CCCN(c2ncnc3c2cnn3-c2ccc(OC)cc2)C1 (configuration not stated)	.	.	?	.	35	70
O=C(O)c1cc(=O)[nH]c(=S)[nH]1	.	/	/	/	/	/
Cc1ccc(S(=O)(=O)c2nc(C(C)(C)C)oc2N2CCOCC2)cc1	.	1.1µM	/	.	.	.
CSc1ccc(/C=C/c2cc(=O)c3ccccc3[nH]2)cc1	.	.	.	1.9µM	15	74
CCN1C(=NCc2ccccc2)N[C@@H](c2ccccc2)[C@H](C(=O)OC)[C@H]1C	.	.	?	?	.	.
S=C(Nc1ccccc1Cl)NC1CCCCCC1	.	.	.	.	18	63
O=C(Nc1ccccc1)N(Cc1ccccc1)Cc1ccccc1	.	.	.	.	.	.
O=C(NCc1ccco1)c1csc(Nc2ccccc2Cl)n1	.	.	.	.	.	.
C/C(=N/NC(=O)CNC(=O)c1ccccn1)c1cccc([N+](=O)[O-])c1	.	20µM	.	.	.	.
O=C(c1ccc2c(c1)N(Cc1ccc(F)cc1)C(=O)c1ccccc1S2(=O)=O)N1CCN(Cc2ccccc2)CC1	/	.	/	/	/	/
CCO[C@H]1OC(C(=O)N2CCN(Cc3ccc4c(c3)OCO4)CC2)=C[C@@H](C2CC2)[C@@H]1CCCO	.	.	7.4µM	?	.	.
CS(=O)(=O)N1N=C(c2ccc(Cl)cc2)CC1c1cccs1 (configuration not stated)	.	.	.	/	35	.
Cc1cc(C)c(NC(=O)CSc2nc3ccccc3c(=O)n2CCCN2CCOCC2)c(C)c1	/	.	?	?	/	/
O=C1Nc2ccccc2/C1=C\C(=O)c1ccccc1	.	?	.	.	.	.
O=C(COC(=O)CNC(=O)c1ccc(Cl)cc1Cl)Nc1cccc(S(=O)(=O)N2CCCC2)c1	/	50µM	.	.	/	/
O=C(CCN1C(=O)c2ccccc2C1=O)N1CCC(c2ccccc2)C1 (configuration not stated)	.	.	/	.	20.6	.
COCCNC(=O)C1CCN(C(=O)c2cc3sccc3n2Cc2ccc(F)cc2)CC1	/	.	.	?	.	.
O=C1C2CCCN2c2ccc(S(=O)(=O)N3CCOCC3)cc2N1Cc1cccc(C(F)(F)F)c1 (configuration not stated)	?	.	0.52µM	1µM	.	.
CC(=O)Nc1ccccc1-c1nc2ccccc2n(CC(=O)Nc2cccc(C)c2C)c1=O	/	.	/	/	/	/
SMILES	NS1 inh	Sm TGR inh	Pf growth 96h	Pf growth 48h	Cycloheximide cs	Shiga inhibitor
O=C(C1CCN(S(=O)(=O)c2ccc(Cl)cc2)CC1)N1CCCC1	.	.	.	?	.	.
Cc1cccc(NC(=O)NCCN2CCN(c3ccccc3)CC2)c1C	.	.	?	.[0.00184 µM]	.	.
O=S1(=O)N=C(Nc2cccc(C(F)(F)F)c2)c2ccccc21	/	.	/	/	/	/
CCOC(=O)c1oc2cc(O)ccc2c(=O)c1-c1ccccc1OC	.	.	.	.	.	.
COCCNC(=O)CN1CCC(NC(=O)c2ccco2)CC1	.	.	.	.	22.5	.
COC(=O)c1ccc(/C=C/c2nc3ccccc3c(=O)[nH]2)cc1	.	.	.	.	.	51
COc1cccc(OCc2cc(C(=O)N3CCN(C(C)=O)CC3)no2)c1	.	.	?	.	60	104
Cc1nc2ccc(NC(=O)c3ccc4ccccc4n3)cc2s1	/	.	.	.	28	102
COc1ccc(Cc2nnc(Nc3c(C)cccc3C)o2)cc1OC	?	.	.	?	.	.
CN(C)CC(O)CN1C(=O)NC(C)(C)C1=O (configuration not stated)	.	.	2.1µM	.	.	.
CCCn1c(SCC(=O)NC(C)(C)C)nnc1-c1ccco1	.	.	.	.	.	.
COc1ccc(C2/C=C\CN(C(=O)OCC3c4ccccc4-c4ccccc43)CC(=O)N2Cc2cccc(F)c2)cc1 (configuration not stated)	/	/	/	/	.	.
CCN(Cc1ccccc1)C(=O)c1cc(COc2c(F)cccc2F)on1	.	.	.	.	13	.
CCOC(=O)/C=C1\NC(C)(C)Cc2cc(OC)c(OC)cc21	.	.	.	.	.	.
COC(=O)C(C)N1C(=O)S/C(=C/c2cc(C)n(C(C)C)c2C)C1=O (configuration not stated)	.	.	.[5.75 µM]	.	38	106
COC(=O)/C(C#N)=C1/C=Cc2ccccc2N1C	.	.	.	.	25.6	61.0
CCCc1cc(C(=O)NCc2cccnc2)no1	.	.	.	/	.	.
